# Experimental data taken from PubChem BioAssay (NCATS).
# Inconclusive results are not listed. A call without a number means that no potency is given here. Unmarked numbers belong to inactive results. Activity calls are given as the source filed them. Unless noted, calls come from the whole dose curve; as a rule, active = well fitted curve in the direction sought with a large enough effect; inconclusive = small, poorly fitted or top-dose-only effect, or another doubt; inactive = no such curve, though single readings can be large; an effect the other way counts as inactive or inconclusive.
# Assays:
# [1] = qHTS for Inhibitors of Plasmodium falciparum (DD2) proliferation (AID 504314);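 note: parasite DNA measured by SYBR Green fluorescence after red cell lysis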
# Method in brief: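 SYBR Green DNA-fluorescence growth assay: infected RBCs at 0.3% parasitemia, 2.5% hematocrit, 72 h compound exposure, 37C, 5% CO2; overnight lysis with dye at RT; normalized to 0.29 uM artemisinin and vehicle.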
# [2] = qHTS for Inhibitors of Plasmodium falciparum (HB3) proliferation (AID 504318); note: nearly all actives have a fitted effect of over 60% in size
# Method in brief: (§1)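 Parasite growth measured as SYBR Green DNA fluorescence (ex 485, em 535 nm) after overnight lysis following 72 h culture at 37 °C, 0.3% parasitemia, 2.5% hematocrit. Values normalized against DMSO and 0.29 uM artemisinin controls, with plate-stack correction.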
# [3] = qHTS for Inhibitors of Plasmodium falciparum (CP250) proliferation (AID 504320)
# Method in brief: as §1
# [4] = biological target: Atrial natriuretic peptide receptor 1 (Homo sapiens) (UniProt P16066); assay: Natriuretic polypeptide receptor (hNpr1) antagonism - Pilot CMLD screen (AID 1347052; calls by dose curve;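 note: HEK293 cells with hNpr1 stimulated by hNppA peptide at 0.1 nM; cGMP level read as GloSensor luciferase luminescence after agonist stimulation; series mostly up to about 9.2 µM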)
# Chain of Atrial natriuretic peptide receptor 1 (Homo sapiens) (P16066 whole entry, looked up): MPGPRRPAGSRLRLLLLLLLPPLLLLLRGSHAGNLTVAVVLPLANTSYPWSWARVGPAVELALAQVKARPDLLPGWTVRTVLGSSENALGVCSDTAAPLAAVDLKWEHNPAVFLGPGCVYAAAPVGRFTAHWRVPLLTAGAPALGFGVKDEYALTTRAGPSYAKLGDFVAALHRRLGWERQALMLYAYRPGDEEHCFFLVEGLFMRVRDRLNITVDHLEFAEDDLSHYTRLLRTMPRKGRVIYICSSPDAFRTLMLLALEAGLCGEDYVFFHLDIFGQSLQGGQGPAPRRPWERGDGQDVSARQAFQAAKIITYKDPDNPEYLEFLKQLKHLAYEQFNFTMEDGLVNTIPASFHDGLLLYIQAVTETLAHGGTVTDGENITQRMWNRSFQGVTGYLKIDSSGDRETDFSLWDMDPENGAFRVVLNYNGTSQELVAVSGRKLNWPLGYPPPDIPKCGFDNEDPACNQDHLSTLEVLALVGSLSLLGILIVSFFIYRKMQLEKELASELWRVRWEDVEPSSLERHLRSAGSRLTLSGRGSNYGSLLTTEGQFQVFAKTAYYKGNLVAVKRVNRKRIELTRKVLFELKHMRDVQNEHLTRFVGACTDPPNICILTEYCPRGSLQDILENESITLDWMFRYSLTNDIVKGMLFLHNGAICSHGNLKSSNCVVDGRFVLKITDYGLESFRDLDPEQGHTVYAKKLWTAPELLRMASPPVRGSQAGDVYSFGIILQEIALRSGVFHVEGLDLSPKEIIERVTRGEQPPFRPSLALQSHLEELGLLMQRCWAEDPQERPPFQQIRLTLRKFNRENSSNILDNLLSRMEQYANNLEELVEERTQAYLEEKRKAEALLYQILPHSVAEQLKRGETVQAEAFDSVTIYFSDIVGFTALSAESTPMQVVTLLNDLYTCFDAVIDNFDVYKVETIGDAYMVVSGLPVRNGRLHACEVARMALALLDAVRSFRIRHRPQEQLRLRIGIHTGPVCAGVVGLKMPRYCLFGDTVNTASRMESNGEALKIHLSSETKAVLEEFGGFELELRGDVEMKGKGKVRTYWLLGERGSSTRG
# [5] = qHTS for Inhibitors of Plasmodium falciparum (7G8) proliferation (AID 504316); note: series mostly up to about 6.7 µM; nearly all actives have a fitted effect of over 65% in size
# Method in brief: as §1
# [6] = qHTS for Inhibitors of Plasmodium falciparum (GB4) proliferation (AID 504315); note: nearly all actives have a fitted effect of over 50% in size; note: potency is the fitted concentration of half-maximal effect
# Method in brief: as §1
# [7] = biological target: Cytochrome P450 2C9 (Homo sapiens) (UniProt P11712); assay: qHTS Assay for Inhibitors and Substrates of Cytochrome P450 2C9 (AID 883); note: nearly all actives have a fitted effect of over 60% in size
# Chain of Cytochrome P450 2C9 (Homo sapiens) (P11712 whole entry, looked up): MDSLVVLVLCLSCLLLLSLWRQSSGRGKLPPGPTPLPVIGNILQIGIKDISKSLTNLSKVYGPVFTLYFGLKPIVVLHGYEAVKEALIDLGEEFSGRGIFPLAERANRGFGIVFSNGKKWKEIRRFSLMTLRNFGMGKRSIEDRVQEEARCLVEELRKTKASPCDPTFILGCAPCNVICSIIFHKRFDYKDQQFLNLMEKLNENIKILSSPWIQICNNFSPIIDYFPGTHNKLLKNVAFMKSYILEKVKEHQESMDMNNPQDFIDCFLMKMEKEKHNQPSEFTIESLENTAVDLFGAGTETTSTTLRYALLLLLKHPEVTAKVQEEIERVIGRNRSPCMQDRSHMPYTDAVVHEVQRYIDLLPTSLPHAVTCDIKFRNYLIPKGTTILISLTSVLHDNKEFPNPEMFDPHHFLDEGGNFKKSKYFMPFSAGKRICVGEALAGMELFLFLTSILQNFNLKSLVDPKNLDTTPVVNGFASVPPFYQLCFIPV
# Method in brief: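 10nM CYP2C9 + 100uM Luciferin-H (=KM), 25mM KPO4; cpd 10 min 37C; NADPH regen, 60 min 37C; stop/detect with P450 Glo-Buffer 20 min; luminescence. Norm. to 57uM sulphaphenazole as full inhibition.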
# [8] = biological target: Cytochrome P450 3A4 (Homo sapiens) (UniProt P08684); assay: qHTS Assay for Inhibitors and Substrates of Cytochrome P450 3A4 (AID 884); note: series mostly up to about 57 µM; nearly all actives have a fitted effect of over 50% in size
# Chain of Cytochrome P450 3A4 (Homo sapiens) (P08684 whole entry, looked up): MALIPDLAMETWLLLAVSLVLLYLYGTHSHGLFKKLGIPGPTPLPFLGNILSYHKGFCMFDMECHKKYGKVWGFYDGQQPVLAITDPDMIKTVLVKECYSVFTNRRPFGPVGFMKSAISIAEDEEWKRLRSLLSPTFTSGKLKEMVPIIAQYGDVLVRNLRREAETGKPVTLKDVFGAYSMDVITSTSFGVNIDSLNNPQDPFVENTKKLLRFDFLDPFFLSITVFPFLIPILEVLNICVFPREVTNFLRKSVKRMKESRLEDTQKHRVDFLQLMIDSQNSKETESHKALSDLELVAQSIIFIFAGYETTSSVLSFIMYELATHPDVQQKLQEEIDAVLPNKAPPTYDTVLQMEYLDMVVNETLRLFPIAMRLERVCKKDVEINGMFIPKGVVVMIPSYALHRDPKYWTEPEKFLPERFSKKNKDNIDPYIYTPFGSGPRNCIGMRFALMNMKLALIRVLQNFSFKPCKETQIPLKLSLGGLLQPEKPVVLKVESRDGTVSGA
# Method in brief: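 Luminescent readout of luciferin produced by CYP3A4 (20 nM) dealkylation of Luciferin-PPXE, 25 uM (its KM). NADPH-driven reaction ran 60 min at RT after 10 min compound preincubation; data scaled to 57 uM ketoconazole as 100% inhibition.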
# [9] = biological target: Cytochrome P450 2D6 (Homo sapiens) (UniProt P10635); assay: qHTS Assay for Inhibitors and Substrates of Cytochrome P450 2D6 (AID 891);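 note: luciferin methyl ether substrate demethylated by CYP2D6 with NADPH regeneration; nearly all actives have a fitted effect of over 60% in size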
# Chain of Cytochrome P450 2D6 (Homo sapiens) (P10635 whole entry, looked up): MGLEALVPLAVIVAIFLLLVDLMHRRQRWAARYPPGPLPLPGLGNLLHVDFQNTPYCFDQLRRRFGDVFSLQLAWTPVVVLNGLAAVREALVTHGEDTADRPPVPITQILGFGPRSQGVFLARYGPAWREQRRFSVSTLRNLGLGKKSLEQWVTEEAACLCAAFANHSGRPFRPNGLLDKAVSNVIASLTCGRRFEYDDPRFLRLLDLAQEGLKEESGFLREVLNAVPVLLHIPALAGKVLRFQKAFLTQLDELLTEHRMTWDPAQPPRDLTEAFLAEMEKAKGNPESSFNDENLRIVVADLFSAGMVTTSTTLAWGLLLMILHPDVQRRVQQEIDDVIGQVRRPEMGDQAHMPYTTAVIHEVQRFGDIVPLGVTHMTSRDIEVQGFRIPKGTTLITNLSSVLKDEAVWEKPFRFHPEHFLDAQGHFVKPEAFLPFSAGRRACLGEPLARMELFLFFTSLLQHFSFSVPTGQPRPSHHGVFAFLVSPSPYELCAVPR
# Method in brief: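 Luminescent read-out of luciferin formed by 5 nM human CYP2D6 demethylating 30 uM Luciferin-ME EGE (Km level) over 60 min at room temperature after NADPH regeneration addition. Data normalized to full inhibition by 1.43 uM quinidine.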
# [10] = biological target: Cytochrome P450 2C19 (Homo sapiens) (UniProt P33261); assay: qHTS Assay for Inhibitors and Substrates of Cytochrome P450 2C19 (AID 899); note: nearly all actives have a fitted effect of over 60% in size
# Chain of Cytochrome P450 2C19 (Homo sapiens) (P33261 whole entry, looked up): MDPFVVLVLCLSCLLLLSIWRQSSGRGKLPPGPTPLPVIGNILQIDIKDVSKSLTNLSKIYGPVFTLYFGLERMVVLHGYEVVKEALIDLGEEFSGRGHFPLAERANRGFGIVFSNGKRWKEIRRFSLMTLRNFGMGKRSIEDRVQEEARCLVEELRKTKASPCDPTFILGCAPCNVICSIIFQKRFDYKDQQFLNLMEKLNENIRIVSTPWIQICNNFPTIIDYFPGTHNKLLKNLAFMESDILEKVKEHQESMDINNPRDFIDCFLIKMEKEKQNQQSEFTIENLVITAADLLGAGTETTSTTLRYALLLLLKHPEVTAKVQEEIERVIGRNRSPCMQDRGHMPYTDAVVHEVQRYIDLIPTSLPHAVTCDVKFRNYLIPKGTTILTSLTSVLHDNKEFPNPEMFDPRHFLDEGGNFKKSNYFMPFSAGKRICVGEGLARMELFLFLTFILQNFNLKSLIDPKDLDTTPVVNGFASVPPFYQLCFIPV
# Method in brief: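 Luminescent read-out of luciferin formed from Luciferin-H EGE (10uM, equal to KM). Enzyme 5nM in 50mM KPO4; compound added, 10 min at 37C, then NADPH regenerating system for 60 min at 37C. Full inhibition defined by 57uM ketoconazole.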
structure (smiles),measurement,setting,value
C=C(COC)C1=CCC(C(=O)OC)(C(=O)OC)[C@@H](C[N+](=O)[O-])c2ccccc21,Potency,[1],inactive
same,Potency,[2],inactive
same,Potency,[3],inactive
same,Potency,[4],inactive
COc1cccc(C(CC2=CCCCC2)NC(=O)C(F)(F)F)c1 (centres undefined),Potency,[1],inactive
same,Potency,[2],inactive
same,Potency,[3],inactive
same,Potency,[4],inactive
CC(=O)OC[C@H]1O[C@@H](ON=C(C)CCC(=O)OC[C@H]2O[C@H](C#Cc3ccccc3)C=C[C@H]2Oc2ccc(C)cc2)[C@H](OC(C)=O)[C@@H](OC(C)=O)[C@H]1OC(C)=O,Potency,[1],inactive
same,Potency,[2],inactive
same,Potency,[3],inactive
same,Potency,[4],inactive
COC(=O)[C@@H]1[C@@H](c2cccc(C(F)(F)F)c2)NC(=O)N(Cc2ccccc2)[C@@H]1C,Potency,[1],inactive
same,Potency,[5],inactive
same,Potency,[3],inactive
same,Potency,[4],inactive
CC1=C[C@@H](COCc2ccccc2)O[C@@]2(C1)C(=O)Nc1cccc(Br)c12,Potency,[6],inactive
same,Potency,[4],inactive
COC(=O)[C@@H]1CC[C@H](C)[C@@H](c2ccc(C)cc2)N1C(=O)c1ccc(C=NOC[C@@H](O)COCc2ccco2)cc1,Potency,[6],inactive
same,Potency,[4],inactive
COC(=O)NC(c1ccccc1)c1c[nH]c2ccc(OC)cc12 (centres undefined),Potency,[6],inactive
same,Potency,[5],inactive
same,Potency,[2],inactive
same,Potency,[4],inactive
C=CCN=C1NC(CCc2ccccc2)C(C(=O)OC)=C(C)N1CC (centres undefined),Potency,[6],inactive
same,Potency,[5],inactive
same,Potency,[2],inactive
same,Potency,[4],inactive
CCCNC(=O)OC[C@H]1O[C@H](CCON=C(C)CCC(=O)OC[C@H]2O[C@H](C#Cc3ccccc3)C=C[C@H]2Oc2ccc(C)cc2)C=C[C@H]1Oc1ccc(OC)cc1,Potency,[6],inactive
same,Potency,[5],inactive
same,Potency,[4],inactive
COC(=O)C1=C(C(=O)OC)[C@@H]2N(C)c3ccc(OC)cc3[C@@]23C[C@@H](C(=O)OC)N(C(=O)N2CCNC2=O)C3=N1,Potency,[6],inactive
same,Potency,[4],inactive
CC1(O)C(=O)C=C2C=C(CCCCOCc3ccccc3)OC=C2C1=O (centres undefined),"activity change, negative = inhibition",[7],-27.6% [at 11.4 µM]
same,"activity change, negative = inhibition",[8],-25.3% [at 11.4 µM]
same,"activity change, negative = inhibition",[9],-3.73% [at 11.4 µM]
same,"activity, negative = inhibition",[10],-23.3% [at 11.4 µM]
same,Potency,[1],inactive
same,Potency,[3],inactive
same,Potency,[4],inactive
COC1=C[C@@H](C(=O)N[C@H]2CCCC[C@H]2NC(C)=O)[C@@H](C)[C@H](c2ccccc2)CC1=O,Potency,[1],inactive
same,Potency,[3],inactive
same,Potency,[4],inactive
CCCCCCCC1=Cc2ccccc2C(CC(=O)c2ccccc2)N1C(=O)OC (centres undefined),"activity, negative = inhibition",[1],-4.11% [at 1.12 µM]
same,Potency,[3],inactive
same,Potency,[4],inactive
COC(=O)[C@H]1O[C@@H](c2cc(OC)c(C)c(OC)c2OCc2ccccc2)[C@H](C)[C@@H]2O[C@]12C,Potency,[6],2130 nM (active)
same,Potency,[4],inactive
C=C(CO[C@@H]1C=C[C@@H](c2ccccc2)O[C@@H]1COC)c1ccccc1,Potency,[6],1510 nM (active)
same,Potency,[4],inactive
N#CCCCSc1nnnn1-c1cc(C(F)(F)F)cc(C(F)(F)F)c1,Potency,[6],inactive
same,Potency,[5],inactive
same,Potency,[4],inactive
COC1=C(C(=O)c2ccccc2)C(=O)[C@@]2(CC=C(C)C)CC(C#N)C[C@@]1(CC=C(C)C)C2=O (some centres undefined),Potency,[6],inactive
same,Potency,[4],inactive
CC(=O)OC[C@H]1O[C@H](CC=NOC[C@@H](C)[C@H](OCc2ccccc2)C(C)C)C=C[C@@H]1OC(C)=O,Potency,[6],inactive
same,Potency,[5],inactive
same,Potency,[2],inactive
same,Potency,[4],inactive
